Reference: PubChem BioAssay (EPA / NIEHS)
Inconclusive results are not listed. Active and inactive are the calls of the source. How the source made its calls: active means hit-call score of the fitted dose curve at least 0.9, where 1 is the maximum; inconclusive means response in the unintended direction; inactive means score below 0.9.

Molecular target: Bile acid receptor (Homo sapiens) (UniProt Q96RI1)
Experiment: OT_FXR_FXRSRC1_1440: Odyssey Thera (OT) 24-hour HEK293T Protein-Complementation Assay for Farnesoid X receptor/SRC-1 Co-activator (AID 2283384)
Protocol: OT_FXR_FXRSRC1_1440 is a cell-based assay that uses HEK293T, a human kidney cell line, with measurements taken at 24 hours after chemical dosing in a 384-well plate.OT_FXR_FXRSRC1_1440 is one of one assay component(s) measured or calculated from the OT_FXR_FXRSRC1_1440 assay. It is designed to make measurements of protein fragment complementation, a form of binding reporter, as detected with fluorescence intensity signals by Protein-fragment Complementation technology.Data from the assay component OT_FXR_FXRSRC1_1440 was analyzed into 1 assay endpoint. This assay endpoint, OT_FXR_FXRSRC1_1440, was analyzed in the positive analysis fitting direction relative to DMSO as the negative control and baseline of activity. Using a type of binding reporter, measures of receptor for gain-of-signal activity can be used to understand the binding at the pathway-level as they relate to the gene NR1H4. Furthermore, this assay endpoint can be referred to as a primary readout, because the performed assay has only produced 1 assay endpoint. To generalize the intended target to other relatable targets, this assay endpoint is annotated to the nuclear receptor intended target family, where the subfamily is non-steroidal.
Protein-fragment complementation assay, or PCA, is a method for the identification and quantification of protein-protein interactions. In the PCA, the proteins of interest ("bait" and "prey") are each covalently linked to fragments of a third protein (e.g. DHFR, which acts as a "reporter"). Interaction between the bait and the prey proteins brings the fragments of the reporter protein in close proximity to allow them to form a functional reporter protein whose activity can be measured.

Sequence of Bile acid receptor (Homo sapiens) (Q96RI1 whole entry, looked up): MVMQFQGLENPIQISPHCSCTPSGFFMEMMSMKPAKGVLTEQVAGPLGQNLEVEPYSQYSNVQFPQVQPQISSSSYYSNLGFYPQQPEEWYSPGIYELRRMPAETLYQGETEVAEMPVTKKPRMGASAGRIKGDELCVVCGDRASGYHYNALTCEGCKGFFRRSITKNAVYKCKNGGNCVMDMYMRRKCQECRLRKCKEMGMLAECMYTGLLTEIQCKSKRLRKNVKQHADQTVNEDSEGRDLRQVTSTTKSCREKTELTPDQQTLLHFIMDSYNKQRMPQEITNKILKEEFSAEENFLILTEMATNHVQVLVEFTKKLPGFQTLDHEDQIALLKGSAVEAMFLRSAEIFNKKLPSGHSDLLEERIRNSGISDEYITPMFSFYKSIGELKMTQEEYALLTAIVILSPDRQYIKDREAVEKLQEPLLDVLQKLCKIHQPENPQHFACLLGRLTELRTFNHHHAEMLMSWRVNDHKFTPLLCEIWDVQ

**Q.** For `CCOCn1c(-c2ccc(Cl)cc2)c(C#N)c(Br)c1C(F)(F)F`, which AC50 is on record?
**A.** Its AC50 is 3.05 µM (active).

**Q.** For `O=C(O)C1(c2ccc3c(c2)OC[C@H](Cc2ccc(-c4ccccc4)cc2)[C@H]3O)CCCC1`, which AC50 is on record?
**A.** The AC50 was 90 µM (active).

**Q.** How did the outcome turn out when `CC1(C)[C@H](C(=O)O[C@H](C#N)c2cccc(Oc3ccccc3)c2)[C@@H]1/C=C(\Cl)C(F)(F)F` was run?
**A.** The outcome was “inactive”.

**Q.** How did the outcome turn out when `COC(=O)Nc1cccc(OC(=O)Nc2cccc(C)c2)c1` was run?
**A.** Its outcome is “inactive”.

**Q.** How did the outcome turn out when `Cc1cc(Cl)ccc1OCCCC(=O)O` was run?
**A.** The outcome was “inactive”.

**Q.** How did the outcome turn out when `O=S1(=O)OC(c2cc(Br)c(O)c(Br)c2)(c2cc(Br)c(O)c(Br)c2)c2ccccc21` was run?
**A.** Its outcome is “inactive”.

**Q.** With `CCCCCCCCCCCCN(C)C` as the molecule, how does the outcome read?
**A.** Its outcome is “inactive”.

**Q.** `COCCl` was tested. Which outcome did it give?
**A.** Its outcome is “inactive”.

**Q.** For `O=C(NC(=O)c1c(F)cccc1F)Nc1ccc(Cl)cc1`, which outcome is on record?
**A.** The outcome was “inactive”.

**Q.** For `COc1nn(C(=O)NS(=O)(=O)c2ccccc2OC(F)(F)F)c(=O)n1C`, which outcome is on record?
**A.** The outcome was “inactive”.

**Q.** How did the AC50 turn out when `O=S1OC[C@@H]2[C@H](CO1)[C@]1(Cl)C(Cl)=C(Cl)[C@@]2(Cl)C1(Cl)Cl` (some centres not stated) was run?
**A.** The AC50 was 68.1 µM (active).

**Q.** Which outcome does the source give for `N#Cc1cccnc1` here?
**A.** Its outcome is “inactive”.

**Q.** For `CCOP(=S)(OCC)O/N=C(\C#N)c1ccccc1`, which outcome is on record?
**A.** The outcome was “inactive”.

**Q.** Which outcome does the source give for `CCCSP(=S)(OCC)Oc1ccc(SC)cc1` (configuration not stated) here?
**A.** The outcome was “inactive”.

**Q.** `Cc1cc(Cl)ccc1O` was tested. Which outcome did it give?
**A.** Its outcome is “inactive”.

**Q.** For `O=C(NC(=O)c1c(F)cccc1F)Nc1cc(Cl)c(OC(F)(F)C(F)C(F)(F)F)cc1Cl` (configuration not stated), which AC50 is on record?
**A.** Its AC50 is 43.7 µM (active).

**Q.** How did the AC50 turn out when `CCC[CH2][Sn]([CH2]CCC)([CH2]CCC)[CH2]CCC` was run?
**A.** The AC50 was 11.8 µM (active).

**Q.** Which outcome does the source give for `Nc1ccc(N)cc1` here?
**A.** The outcome was “inactive”.

**Q.** Which outcome does the source give for `OCCCCO` here?
**A.** The outcome was “inactive”.

**Q.** Which AC50 does the source give for `CC(C)=CC1C(C(=O)OCc2cccc(Oc3ccccc3)c2)C1(C)C` (configuration not stated) here?
**A.** The AC50 was 12.3 µM (active).

**Q.** With `CCOc1ccc(N)cc1` as the molecule, how does the AC50 read?
**A.** Its AC50 is 46.8 µM (active).

**Q.** Which outcome does the source give for `O=C(CBr)c1ccc(O)cc1` here?
**A.** Its outcome is “inactive”.
